What all share (experiment): NCI-60 one-dose screen, 48 h (100 = growth as untreated, 0 = no growth, -100 = all killed)
Conditions in all cases: 10 µM unless noted

The subject of experiment [1] is EKVX NSCLC.
Experiment [2] concerns SN12C renal.
Experiment [3] deals with UO-31 renal.
Experiment [4] concerns TK-10 renal.
The test system of experiment [5] is ACHN renal.
The test system of experiment [6] is CAKI-1 renal.
For experiment [7], the system named is CCRF-CEM leukemia.
For experiment [8], the system named is SR leukemia.
Experiment [9] deals with RPMI-8226 leukemia.
Experiment [10] deals with OVCAR-8 ovarian.
The test system of experiment [11] is OVCAR-5 ovarian.
Experiment [12] concerns OVCAR-4 ovarian.
Experiment [13] has as its system SK-OV-3 ovarian.
In experiment [14] the test system is OVCAR-3 ovarian.
The test system of experiment [15] is NCI/ADR-RES ovarian.
Experiment [16] has as its system A498 renal.
In experiment [17] the test system is MOLT-4 leukemia.
Experiment [18] has as its system IGROV1 ovarian.
The subject of experiment [19] is HS 578T breast.

About 83,000 compounds went through this panel and 20% of them were active in at least one assay; those are over-represented in the sample as a whole.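 The endpoint reported here, percent growth, reads 100 for growth as untreated, 0 for no net growth and -100 for all cells dead.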 Values without a mark were called inactive. The source made the active and inactive calls. How the source made its calls: active means growth percent below 10; inactive means the rest.

For the molecule `Cc1ccc(N2C(=O)C=CC2=O)cc1`, the growth was 116% in [1]; 93.7% in experiment [2]; 90% in experiment [3]; 99.5% in [4]; 68.1% in [5]; 86.1% in experiment [6]. The growth in [7] was 13.7%; in experiment [8], 66%; in experiment [9], 98.8%; in experiment [10] it was 110%; in experiment [11] it was 110%; in [12], 107%. In addition, the growth in experiment [13] is 121%; in experiment [14], 118%; in experiment [15], 104%.
Turning to `O=C(CCl)N1c2ccccc2Sc2c1ccc1ccccc21`, the growth is 96.1% in experiment [1]; 73.8% in experiment [2]; 70.4% in [3]; 119% in experiment [4]; 78.7% in experiment [5]; 80.7% in [6]. The growth in experiment [16] was 110%; in experiment [7] it was 6.54% (active); in experiment [17], 12%; in experiment [8], 12.9%; in experiment [9] it was 36.1%; in experiment [10], 64.2%. In addition, the growth in experiment [11] is 108%; in experiment [13], 106%; in experiment [18] it was 34.4%; in [14], 74.3%; in [19], 82.1%.
As for `O=C1C(=O)c2cccnc2-c2ncccc21`, the growth was -49.7% (active) in experiment [1]; -14.3% (active) in experiment [2]; -71.3% (active) in [3]; -24% (active) in experiment [4]; -69.4% (active) in [5]; -29.4% (active) in experiment [6]. Further, the growth is -39.4% (active) in [16]; -32.6% (active) in experiment [7]; -45.1% (active) in experiment [17]; -45.5% (active) in experiment [8]; -29.7% (active) in experiment [9]; -33% (active) in experiment [10]. Besides, the growth in experiment [11] is -57.6% (active); in [12] it was -100% (active); in experiment [13], -32.8% (active); in experiment [18] it was -53.8% (active); in experiment [14], -100% (active); in experiment [19] it was -47.5% (active). In experiment [15], the growth is -96.3% (active).
As for `CCCCCCCCCCCC[n+]1ccc(CCCCCCCCC)cc1`, the growth in [2] is -70.9% (active); in experiment [3] it was -19.4% (active); in experiment [4], -31.4% (active); in [5], -80.7% (active); in [6] it was 23.4%; in [16], -25.4% (active). Besides, the growth in experiment [7] is -34.9% (active); in experiment [17], -44.7% (active); in experiment [8], -32% (active); in [9], -54.6% (active); in experiment [10] it was -80.4% (active); in experiment [11], -16.8% (active). Moreover, the growth in experiment [12] was -79.1% (active); in experiment [13], -18.9% (active); in [18] it was -79.5% (active); in [14], -85.3% (active); in experiment [19], -7.56% (active); in experiment [15] it was 35.8%.
Take `O=Nc1ccc2ccccc2c1O`: the growth is 64.1% in experiment [1]; 42.4% in experiment [2]; 79.8% in [3]; 9.55% (active) in experiment [4]; 69.1% in experiment [5]; 78.1% in experiment [6]. In addition, the growth in experiment [16] is 95.3%; in experiment [7], 64.5%; in [17] it was 91.2%; in experiment [8], 60.1%; in [9] it was 70%; in [10], 6.45% (active). The growth is 81.8% in experiment [11]; 35.2% in [12]; 95% in experiment [13]; 53.2% in experiment [18]; 2.86% (active) in [14]; 51% in [19]. For the same molecule, in experiment [15], the growth was 6.37% (active).
Take `Oc1ccc2ccccc2c1N=Nc1nccs1`: the growth was -9.54% (active) in experiment [1]; 34.4% in [2]; 59.3% in experiment [3]; -14% (active) in experiment [4]; 10.3% in experiment [5]; -31.1% (active) in experiment [6]. Further, the growth in experiment [16] was 136%; in experiment [8], -10% (active); in [9], 2.25% (active); in experiment [10] it was 14.9%; in [11], 45.3%; in experiment [12], 16.2%. Besides, the growth in experiment [13] is 51.6%; in experiment [18], 184%; in experiment [14] it was 1.47% (active); in experiment [19], 213%; in experiment [15], -22.6% (active).
Regarding `CCc1oc2ccccc2c1C(=O)c1cc(Br)c(O)c(Br)c1`, the growth in [1] was 73.6%; in [2], 78.4%; in experiment [4] it was 125%; in [5], 84.2%; in experiment [6] it was 63.6%; in experiment [16] it was 67.2%. The growth was 41.8% in [7]; 83.9% in experiment [17]; 34.7% in experiment [9]; 79.2% in [10]; 124% in experiment [11]; 67% in experiment [12]. Besides, the growth in [13] was 95.8%; in experiment [18], 72.2%; in experiment [14], 58.2%; in experiment [15], 44.1%.
With `Cc1cc(I)nc2ccccc12`, the growth in experiment [1] was 101%; in experiment [2] it was 109%; in experiment [4] it was 113%; in [5], 107%; in [6] it was 98.7%; in experiment [16], 117%. Besides, the growth in [7] was 92.2%; in experiment [8], 107%; in experiment [10], 107%; in experiment [12], 112%; in experiment [13], 109%; in experiment [18] it was 104%. Further, the growth in experiment [14] is 130%; in experiment [15] it was 109%.
As for `CCSc1nc2ccccc2o1`, the growth was 104% in experiment [1]; 88.9% in experiment [2]; 79.4% in experiment [3]; 102% in [4]; 99% in experiment [5]; 87.9% in experiment [6]. Further, the growth in experiment [16] was 83.6%; in experiment [7], 97.5%; in experiment [8] it was 94.2%; in experiment [9], 104%; in experiment [10], 103%; in [11], 101%. The growth in [12] was 101%; in experiment [13], 104%; in experiment [18], 90.1%; in [14] it was 111%; in [19], 102%; in [15], 108%.

Source of the values: PubChem BioAssay (NCI).
